# Test results from PubChem BioAssay (NCATS).
# Records with an inconclusive call do not appear. Active and inactive are the calls of the source. The call rests on the fitted dose curve; in most records, active means well fitted inhibition curve with a large enough effect; inconclusive means small, poorly fitted or top-dose-only effect; inactive means flat fitted curve, though single readings scatter.
# Test: qHTS to identify inhibitors of the type 1 interferon - major histocompatibility complex class I in skeletal muscle: primary screen against the NCATS Pharmaceutical Collection (AID 1347407);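 further: luminescence of HiBiT knocked into endogenous HLA-B as interferon-induced MHC class I level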
# Details: human skeletal muscle cells, IFN-b-induced MHC-I HiBiT luminescence, 24 h; series mostly up to 45.9 µM; activity change, negative = inhibition: at the top concentration
# How it was run: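 Compounds […] were added to CRISPR-engineered HLA-B-HiBiT C25cl48 human myoblasts with 4.0 ng/ml IFN-beta. After 24 hrs at 37 C, cells were lysed and HiBiT luminescence measured.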
# On the % scale 0 is the no-effect control and ±100 the full control effect; potency means the concentration at half of the fitted maximal effect.
Compound,"activity change, negative = inhibition",Potency
CN(C)CCCOC1(Cc2ccccc2)CCCCCC1,3.51% (inactive),
O=C(CCCl)NCc1ccccc1,4.04% (inactive),
CCCC(=O)Nc1ccc(O)c(C(C)=O)c1,7.92% (inactive),
Brc1ccccc1-c1ccccc1,-6.04% [at 92.2 µM] (inactive),
CC(=O)N(CC(=O)N(C)C)c1ccccc1,-5.69% (inactive),
O=C(O)C1CCC1,3.28% (inactive),
Cc1sccc1Br,-1.88% (inactive),
CCC(=O)Oc1ccc2c(c1)CC[C@@H]1[C@@H]2CC[C@@]2(C)[C@H]1C[C@@H](OC(=O)CC)[C@@H]2OC(=O)CC,-8.82% (inactive),
CCCC(=O)O[C@]1(C(=O)CC)CC[C@H]2[C@@H]3CCC4=CC(=O)CC[C@]4(C)[C@H]3[C@@H](O)C[C@@]21C,-35.2% (inactive),
C[C@@H](C1=C(CCN(C)C)Cc2ccccc21)c1ccccn1,-17.6% (inactive),
O=C(C1CCCCC1)N1CC(=O)N2CCCc3ccccc3C2C1 (configuration not stated),-4.02% (inactive),
CC(C)C(=O)OCc1cccc(OC(=O)[C@@H]2N3C(=O)[C@@H](NC(=O)Cc4ccccc4)[C@H]3SC2(C)C)c1,0.221% (inactive),
Nc1ccc([N+](=O)[O-])c(C(F)(F)F)c1,4.64% (inactive),
C[N+](C)(CCOc1ccccc1)Cc1cccs1,-13.9% (inactive),
COc1cc2c(cc1OC)CN(C(=O)[C@H](C)N[C@@H](CCc1ccccc1)C(=O)O)[C@H](C(=O)O)C2,-0.212% (inactive),
Cc1ccc(-c2ccccc2C#N)cc1,-5.25% (inactive),
CC(C)C(=O)Nc1cccc(C2CN3CCSC3=N2)c1 (configuration not stated),-7.39% (inactive),
Fc1ccc(C(c2ccc(F)cc2)N2CCNCC2)cc1,-1.61% (inactive),
CC[C@@H]([C@H](C)O)n1ncn(-c2ccc(N3CCN(c4ccc(OC[C@@H]5CO[C@@](Cn6cncn6)(c6ccc(F)cc6F)C5)cc4)CC3)cc2)c1=O,6.55% (inactive),

Compound,"activity change, negative = inhibition",Potency
CN1N=C(C(N)=O)CCC1=O,-1.18% (inactive),
CC(=O)O[C@@H]1CC2C3CCc4cc(OC(=O)c5ccccc5)ccc4C3CCC2(C)[C@H]1OC(C)=O (some centres not stated),-15.4% (inactive),
Cc1c(F)cc2c(=O)c(C(=O)O)cn3c2c1CCC3C (configuration not stated),1.99% (inactive),
CCCCCOc1ccccc1/C(=C\SC)n1ccnc1,-7.12% (inactive),
COCCOCC(OC)OC,2.65% (inactive),
CCN(CC)C(=O)C1CN2CCc3cc(OC)c(OC)cc3C2CC1OC(C)=O (configuration not stated),8.2% (inactive),
CN1Cc2cc(C(=O)N3CCC(C4CCNCC4)CC3)ccc2NC(CC(=O)O)C1=O (configuration not stated),-2.42% (inactive),
CCCC(CCC)(C(=O)OCC)C(=O)OCC,-1.46% (inactive),
CCCCCC(=O)O[C@]1(C(C)=O)CC[C@H]2[C@@H]3CCC4=CC(=O)CC[C@]4(C)[C@H]3CC[C@@]21C,-5.05% (inactive),
CCOc1ncc(F)c(=O)[nH]1,6.83% (inactive),
Nc1nnnn1-c1ccccc1,16.7% (inactive),
CCN(CC)CC(=O)Oc1ccc(NC(C)=O)cc1,-1.84% (inactive),
C=CCNc1nc(NCC=C)nc(N2CCN(C(c3ccc(F)cc3)c3ccc(F)cc3)CC2)n1,-9.24% (inactive),
O=C(OCCN1CCOCC1)c1cccnc1Nc1cccc(C(F)(F)F)c1,-19.7% (inactive),
CN1CC[C@H](c2c(O)cc(O)c3c(=O)cc(-c4ccccc4Cl)oc23)[C@H](O)C1,,210 nM (active)
CCOC(=O)OCC/C(SC(=O)OCC)=C(\C)N(C=O)Cc1cnc(C)nc1N,0.433% (inactive),
Cn1cc(S(C)=O)c(=O)c2ccc(F)cc21 (configuration not stated),-17.5% (inactive),
CC(=O)Nc1ccc(S(=O)(=O)Nc2cc(C)on2)cc1,1.71% (inactive),
